Our source for the max response values is PubChem BioAssay AID2314 (National Center for Advancing Translational Sciences (NCATS), 2010).

In all, about 300,000 compounds went through this assay and about 37,000 (12%) were called active. Shown is part of a subset that was picked to be rich in actives. A number with no mark means an inactive call. No stated cut-off is given here; in the data, active means max response mostly above about 13% (no sharp cut-off); inactive means mostly below about 14%.

This assay in a line: Cycloheximide Counterscreen for Small Molecule Inhibitors of Shiga Toxin. Further: read at 38.3 µM for the half of the compounds with a filed dose; 0% is about no effect. Conditions: cell reporter, cycloheximide protein synthesis inhibition counterscreen; stronger effect = higher value. (In general: A counterscreen serves to expose hits that act by an unwanted route or on another target.)
On to `CNC(=O)c1c(NC(NC(=O)c2ccco2)C(=O)c2ccc(Cl)cc2)sc2c1CCCC2` (stereo not drawn), for which the max response was -2.69%.

With `Cc1ccccc1C(=O)NC(=S)Nc1ccc(N2CCN(C(=O)c3ccccc3)CC2)cc1`, the max response is -3.14%.

For `COc1ccc(OC)c(/C(C)=N\NC(=O)c2cc3cc(Cl)ccc3n2C)c1`, the max response is -5.13%.

Take `COc1ccccc1CNS(=O)(=O)c1ccc(C)cc1`: the max response is 7.14%.

With `O=C(c1ccc(Oc2ccc(Cl)cc2)c([N+](=O)[O-])c1)N1CCCC1`, the max response was -3.06%.

`CC(=O)N1c2ccc(S(=O)(=O)N3CCCC(C(=O)Nc4ccc(C)cc4C)C3)cc2CC1C` (stereo not drawn): the max response is -0.234%.

In the case of `CCn1cc(CCC(=O)NCc2ccc(F)cc2)c2ccccc21`, the max response was 5.51%.

As for `c1ccc2c(c1)C(=NC1CCCCC1)NC2=NC1CCCCC1`, the max response was -4.35%.

As to `Cc1nc(Nc2ccc3c(c2)OCCO3)c2nnn(Cc3ccccc3Cl)c2n1`, the max response was 83.5% (active).

Take `O=C(/C=C/c1ccccc1[N+](=O)[O-])NCC1CCCO1` (stereo not drawn): the max response is 10.2%.

For the compound `Cn1cccc1C(=O)Nc1nccs1`, the max response is 18.6% (active).

With `Cc1nnc(C)n1/N=C/c1ccc(C(C)C)cc1`, the max response was 4.86%.

`COc1ccc(NC(C(=O)Nc2cccc(C(C)=O)c2)c2ccccc2)cc1` (stereo not drawn): the max response was 12.5% (active).

For the compound `O=C(CNC(=O)c1cccnc1)N/N=C/c1cccnc1`, the max response is -3.21%.

Take `CCOc1cc(C2/C(=C(/O)c3ccc(S(=O)(=O)N4CCCCC4)cc3)C(=O)C(=O)N2CCOC)ccc1O` (stereo not drawn): the max response was -6.09%.

Consider `CCc1cc(C(=O)OC)c(NC(=O)CC2Sc3ccc(C(F)(F)F)cc3NC2=O)s1` (stereo not drawn), for which the max response was 0.357%.

Take `Cc1ccc(S(=O)(=O)NCC(=O)N(CC(=O)NCC2CCCO2)c2cccc(F)c2)cc1` (stereo not drawn): the max response is 1.36%.

`CCN(CC)S(=O)(=O)c1ccc(NC(=O)c2cnc(C)cn2)cc1`: the max response is 0.654%.

Consider `Cc1ccc(C(=O)N2CCC(n3nccc3NC(=O)Nc3cccc(F)c3)CC2)cn1`, for which the max response is -3.88%.

As for `Cc1cccc(C(=O)Nc2ccc(Oc3cnccn3)cc2)c1`, the max response was 22.6% (active).

Take `CCCCn1nc(C(=O)Nc2ccc(S(=O)(=O)Nc3ncccn3)cc2)c2ccccc2c1=O`: the max response is -8.36%.

For the compound `CCCCc1nn(-c2ccccc2C(F)(F)F)c(=O)n1Cc1ccc(-c2ccccc2S(=O)(=O)NC(=O)c2sccc2C)cc1`, the max response was -3.92%.

Take `Cc1cc(=O)oc2c3c(cc(OCC(=O)NCCC(=O)N[C@@H](C)C(=O)O)c12)OC(C)(C)CC3`: the max response was -1.18%.

With `COC(=O)C1=CN(Cc2ccc(OC)cc2)C=C(C(=O)OC)C1c1ccc(O)c(OC)c1`, the max response is -3.7%.

Turning to `O=C(Nc1ccccc1-c1nc2ccccc2[nH]c1=O)c1cccs1`, the max response is 0.926%.

As for `Cc1nn(CC(=O)NC2CCCCC2)c(=O)c2cccn12`, the max response was 10.6%.

As for `O=C(N/N=C/c1ccccn1)C12CC3CC(CC(C3)C1)C2`, the max response is 14.7% (active).

`Cc1cnc(NC(=O)Cn2cnc3c2c(=O)n(C)c(=O)n3C)s1`: the max response was -4.16%.

Turning to `O=C(COC(=O)CNC(=O)c1ccccc1F)NCC(F)(F)F`, the max response is -1.02%.

On to `COC(=O)c1sc(NC(=O)c2csc3c2CCCC3)nc1C`, for which the max response was 52.4% (active).

For `CC(C)CNC(=S)NNC(=O)c1nn(C)cc1Cl`, the max response was -2.88%.

For the compound `C[C@H]1CCC[C@@]2(C)CCCC[C@]12O`, the max response was 12.1%.

For `COC(=O)CSc1nc(C2CC2)nc2ccccc12`, the max response is -1.2%.

Turning to `Cc1ccccc1CSc1nnc(CCCCCNC(=O)OC(C)(C)C)o1`, the max response is -1.71%.

`Cc1ccc(CN2CCC(n3nccc3NC(=O)CCCc3ccccc3)CC2)o1`: the max response was 2.06%.

With `COc1cccc(CNC(=O)c2nnn(CC(=O)Nc3cc(C)ccc3C)c2N)c1`, the max response was 7.9%.

Turning to `Cc1cc(N2C(=O)C(O)=C(C(=O)c3ccc(C)o3)C2c2ccc(OCc3ccccc3)cc2)no1` (stereo not drawn), the max response was -0.599%.

For `CN(CC(=O)Nc1c(Cl)cccc1Cl)C(=O)CNC(=O)C1CCCCC1`, the max response is 5.73%.

`COc1cc(CNC2CCCCC2)c(Br)cc1OC1CCCC1`: the max response was -7.03%.

On to `CCOC(=O)c1ccc(NC(=O)c2nc[nH]c2C(=O)N[C@@H](CCCCNC(=O)OC(C)(C)C)C(=O)OC(C)(C)C)cc1`, for which the max response was -6.86%.

Take `O=C(/C=C/c1ccc(OCc2c(F)cccc2Cl)cc1)N1CCOCC1`: the max response is 27.3% (active).

In the case of `CCn1c(SCC(=O)Nc2ccc(S(=O)(=O)Nc3onc(C)c3C)cc2)nnc1-c1ccccc1`, the max response was 5.03%.

As to `CCc1ccc(NC(=O)Cn2nnc(C(=O)NCc3ccc(OC)cc3)c2N)cc1`, the max response is -3.14%.

Regarding `COc1ccc(CCNC(=O)C(=O)Nc2ccc3nc4n(c(=O)c3c2)CCCCC4)cc1OC`, the max response is -0.998%.

As to `Cc1ccc(-n2cc3ccc([N+](=O)[O-])cc3n2)cc1`, the max response was 46.9% (active).

On to `COc1ccccc1CCNC(=O)c1cnccn1`, for which the max response is 12.4%.

Consider `C/C(=N\NC(=O)OC(C)(C)C)c1ccc[nH]1`, for which the max response was 42.4% (active).

`O=C(Cn1ncc2c3ccccc3n(Cc3ccccc3)c2c1=O)NCc1ccccn1`: the max response was -1.24%.

Regarding `CCOc1ccc(N/C=C/C(=O)c2cc(OC)c(OC)c(OC)c2)cc1`, the max response is 3.1%.

Turning to `COc1ccc(N2CCN(C(=O)CSc3ncnc4c3cnn4-c3ccc(OC)cc3)CC2)cc1`, the max response was -1.01%.

Consider `O=C(c1cn(-c2ccccc2)nc1-c1cc2ccccc2oc1=O)N1CCOCC1`, for which the max response is 6.82%.

Turning to `COc1ccc(-c2cn3cccnc3n2)cc1`, the max response is 23.9% (active).

`CC(C)(C)c1ccc(Oc2ccc(N)cc2)cc1`: the max response is -11.7%.

With `COC(=O)c1ccc(/C=N/NC(=O)C(=O)N2CCCCCC2)cc1`, the max response is -2.86%.

On to `O=C(NC1CCCC1)C(c1ccc(N2CCOCC2)cc1)N(C(=O)c1ccco1)c1ccccc1F` (stereo not drawn), for which the max response was -1.28%.

Take `CN(c1ccc(C(=O)N2CCc3ccccc3C2)cc1)S(C)(=O)=O`: the max response was 18.8%.

Consider `NNC(=O)c1ccc(Cl)cc1Cl`, for which the max response was 9.54%.

For the compound `Cc1nc(-c2ccc(Cl)cc2)sc1C(=O)CBr`, the max response was 24.4% (active).
